Results taken from ChEMBL document CHEMBL3433997, “St. Jude Leishmania screening dataset” (2016).

These molecules were tested against Glucose transporter (Leishmania mexicana) (UniProt O61059) (assay: ST_JUDE_LEISH: Cytotoxicity at 2uM final concentration against transgenic Leishmania Mexicana promastigotes LmGT2 that are glucose transport deficient and complemented with the L. Mexicana glucose transporter 2. Activity is measured by DNA content using SYBR green in vitro).
Assay type: functional

Structure (SMILES)	inhibition
O=C(Nc1cccc(-c2cccc(-c3nc4cc(C(F)(F)F)ccc4[nH]3)c2)c1)c1csnn1	9.43%
O=C(O[C@@H]1CN[C@H](C#Cc2cc3ncnc(Nc4ccc5c(cnn5Cc5cccc(F)c5)c4)c3s2)C1)N1CCCC1	-1.8%
Cc1cccc(C)c1CNc1nc(N2CCOCC2)cc2c(C)c(C)[nH]c12	4.38%
COc1ccc(-c2ccc(NC(=O)c3ccc(Cl)cc3)cc2)cc1CN(C)CCN(C)C	2.75%
COc1ccc(C=NN=c2c3ccccc3[nH]c3ccccc23)c2ccccc12	5.05%
O=C(Nc1ccc(Cn2ncc(N3CCCNCC3)c(Cl)c2=O)cc1)Nc1cccc(C(F)(F)F)c1	-2.08%
Nc1c(-c2ccc(C(=O)NCCNCc3ccccc3)cc2)cnn1-c1ccc(C(F)(F)F)cc1	-0.31%
c1cc(Nc2nccc(-c3cnn4ncccc34)n2)cc(-c2cnco2)c1	63.1%
COc1ccc2ncc(F)c(CCN3CCC(NCc4cc(C)c5c(c4)OCCO5)CC3)c2n1	5.07%
CC(CNc1nc(NCC(c2ccccc2)c2ccccc2)c2nc[nH]c2n1)c1ccccc1 (stereo not given)	3.73%
CC(C)c1cccc(C(C)C)c1NC(=O)NNC(=O)c1ccc(CCN2CCC(c3nc(COCC(F)(F)F)c(-c4ccc(F)cc4)o3)CC2)cc1	12.7%
Cc1cc([N+](=O)[O-])ccc1N1CCN(CCCCNC(=O)c2ccc(NC(=O)c3ccc(Cl)cc3)cc2)CC1	4.35%
N=C(N)Nc1nc(-c2ccc(NCc3ccc(CNc4cccc(-c5csc(NC(=N)N)n5)c4)cc3)cc2)cs1	1.12%
CN(C)c1ccc(CN2CCC(CNC(=O)c3cc(-c4ccccc4F)cs3)C2)cc1 (stereo not given)	2.12%
CC(C)N(Cc1ccc(-c2ccc(C(F)(F)F)cc2)cc1)C(=O)Cn1c(SCc2cccc(F)c2F)cc(=O)c2cc(CN3CCCCC3)ccc21	3.27%
COc1cc(Cc2cnc(NCCN3CCNCC3)nc2N)ccc1OCc1ccc(C(F)(F)F)cc1	6.93%
CCn1c(-c2nonc2N)nc2c(-c3cccc(NC(=O)Nc4cccc(C#N)c4)c3)ncc(OCCCN)c21	2.66%
Nc1ncc(-c2ccc(F)c(Cl)c2)c(N)n1	1.32%
CC(C)[C@H](NC(=O)c1ccc(O)c(-c2cccc(C(F)(F)F)c2)c1)C(=O)NCCN1CCCCC1	0.62%
CCCCCCCCc1c(C)nc(C)c(C#N)c1O	5.78%

Structure (SMILES)	inhibition
O=C(Nc1cccc(CN2CCCN(Cc3cccc(O)c3)CC2)c1)c1ccc2ccccc2c1	-2.82%
O=C(Nc1nc2cc(S(=O)(=O)NCCc3ccc(F)cc3)ccc2n1CCCn1ccnc1)c1ccc(Cl)cc1	1.86%
Cc1c(CNCCN2CCCCC2)c(C(=O)O)c(C)n1Cc1ccc(Cl)cc1	0.22%
N=C(N)NN=Cc1ccc2c(c1)Cc1ccccc1-2	6.46%
O=C(NCCCCCN1CCC(c2c[nH]c3ccccc23)C1)Nc1ccc(Cl)c(Cl)c1 (stereo not given)	2.22%
Cc1ccccc1C1CCN(C2CCC(NC(=O)/C=C/c3ccc(C(F)(F)F)cc3F)CC2)CC1 (stereo not given)	0.34%
CN(C)c1cc(C(=O)N[C@@H](Cc2ccccc2)[C@H](O)CNC2CCCCC2)cc2[nH]ccc12	7.44%
CC(C)CNC(=S)N1CCCN(c2nc3ccc(Cl)cc3s2)CC1	0.2%
O=C(/C=C/c1ccc(Cl)c(Cl)c1)NCCCCCN1CCC(NC(=O)Nc2ccc(F)c(Cl)c2)CC1	6.8%
CCOCCCNc1sc(S(=O)(=O)c2ccccc2)nc1S(=O)(=O)c1ccc(C)cc1	9.56%
CCN(CCN(C)C)Cc1ccc(-c2ccc(NS(=O)(=O)c3cccc4cccnc34)cc2)cc1	6.11%
O=C(CCc1nc2c(cnn2-c2ccccc2)c(=O)[nH]1)NC1CCSc2ccccc21 (stereo not given)	-2.08%
O=C(/C=C/c1cccc(OC(F)(F)F)c1)NCCCCCN1CCC(c2c[nH]c3ccccc23)CC1	-2.1%
COc1ccc(Nc2nc(C)cc(NC3CCCC3)n2)cc1	17.7%
O=C(/C=C/c1ccc(Cl)c(Cl)c1)NCCCCCN1CCC(NC(=O)Nc2ccc(OC(F)F)cc2)CC1	5.2%
O=C(c1cccs1)N1CCN(c2ccc([N+](=O)[O-])c(NC3CC3)c2)CC1	1.6%
COc1ccc2nccc([C@H](O)CN3CCC(NCc4cc(C)c5c(c4)OCCO5)CC3)c2n1	-2.32%
O=S(=O)(c1cc(Cl)sc1Cl)N(CCC(O)(C(F)(F)F)C(F)(F)F)Cc1cccc(O)c1	2.62%
CN(C)c1ccc(-c2nc3cc(N)ccc3[nH]2)cc1	0.22%
Cn1cncc1-c1ccc2ncnc(Nc3ccc4c(cnn4Cc4ccccc4)c3)c2c1	1.22%
